# Compound activity deposited in PubChem by National Center for Advancing Translational Sciences (NCATS).
# VDR inh: vitamin D3 receptor (human) inhibition | VDR-SRC2-3 peptide fluorescence polarization, 2 h | Potency, µM, for inactives: max response, negative = inhibition, most hits filed as inhibitors | 0.93% of 400,000 active
# Target sequence (P11473 whole entry, looked up): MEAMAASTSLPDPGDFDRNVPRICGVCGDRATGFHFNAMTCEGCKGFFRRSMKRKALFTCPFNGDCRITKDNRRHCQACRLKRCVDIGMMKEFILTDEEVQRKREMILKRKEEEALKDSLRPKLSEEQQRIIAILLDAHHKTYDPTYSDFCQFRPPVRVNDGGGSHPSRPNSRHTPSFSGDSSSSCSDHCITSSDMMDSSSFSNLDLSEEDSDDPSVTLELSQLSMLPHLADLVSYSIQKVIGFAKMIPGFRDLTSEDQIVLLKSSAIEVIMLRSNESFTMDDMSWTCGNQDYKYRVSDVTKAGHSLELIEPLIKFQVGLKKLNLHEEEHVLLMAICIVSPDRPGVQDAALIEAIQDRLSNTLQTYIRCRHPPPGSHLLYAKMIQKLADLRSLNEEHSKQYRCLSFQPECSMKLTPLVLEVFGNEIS
#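 Fluorescence polarization assay measuring small-molecule disruption of VDR binding to the coregulator peptide SRC2-3. Compounds were pin-transferred (23 nl) into the reagent mix and incubated 2 h at room temperature before reading.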
# TrxR1 inh: inhibitors of rat thioredoxin reductase 1 | O89049 | recombinant rTrxR1, NADPH fluorescence consumption, selenite substrate | Potency, µM (series often up to 114 µM), without a hit: at the highest dose activity change, negative = inhibition, hits mostly inhibitors | 1% of 390,000 active; note: nearly all actives have a fitted effect of over 65% in size
#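 Rat TrxR1 (90 nM in the dispensed reagent) was pre-reduced with 400 uM NADPH for 5 min at room temperature, then incubated with compound for 15 min. After 400 uM selenite was added, NADPH fluorescence (Ex 340/Em 450 nm) was followed for 8 min.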
# TrxR1 substrate: substrates of rat thioredoxin reductase 1 | O89049 | purified TrxR1 substrate turnover, NADPH consumption readout | Potency, µM (top dose mostly 114 µM), for the others: top-dose activity change, negative = substrate turnover | 0.01% of 390,000 active; note: nearly all actives have a fitted effect of over 50% in size
#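 Rat TrxR1, dispensed at 90 nM, was prereduced with 400 uM NADPH (final) for 5 min at ~22 deg C, then incubated with compound 15 min before 400 uM selenite. A first-read NADPH fluorescence drop versus no-compound background flagged substrates.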
# GLS inhibitor: glutaminase GLS (human) inhibition; GLS enzymatic activity, qHTS titration; Potency, µM (doses to about 45.5 µM), inactives show at the highest dose activity change, negative = inhibition, hits mostly inhibitors; 0.21% of 410,000 active; AID 624170
#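 Coupled fluorescence readout: glutamate oxidase/HRP/Amplex Red detect glutamate formed by hKGA from L-glutamine (1 mM solution added). Buffer 45 mM KH2PO4 pH 8.2, 0.02% Tween-20; reads at t0 and 30 min RT.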
# Sfp PPTase inh: inhibitors of Bacillus subtilis Sfp phosphopantetheinyl transferase. Q9F4F7. Biochemical Sfp PPTase activity, qHTS. Potency, µM, without a hit: largest response in the series, negative = inhibition, actives largely listed as inhibitors. 3.5% of 310,000 active. AID 1490;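 note: the enzyme is Sfp with the accession as filed and its product quenches rhodamine fluorescence; 0% = enzyme reaction without inhibitor and -100% = no enzyme wells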
#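 With Hepes-Na pH 7.6 buffer containing 10 mM MgCl2, Sfp (15 nM) modified BHQ-2-YbbR (12.5 uM) using rhodamine-CoA (5 uM). Two reads 30 minutes apart at 525/598 nm yielded each well's rate.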
# KAT2A inh: inhibitors of human GCN5L2 histone acetyltransferase. Q92830. GCN5L2 HAT assay, ThioGlo1 CoA-SH fluorescence. Potency, µM (highest dose often 58.9 µM), inactives show top-dose activity change, negative = inhibition, most hits filed as inhibitors. 0.21% of 390,000 active
#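 Titration-based screen in which CoA formation is detected via maleimide probe ThioGlo1 (50uM) turning fluorescent on thiol reaction; substrates H3(1-25) 75uM and acetyl-CoA 70uM, GCN5L2 20nM, 20 min incubation at room temperature.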
# * = called active by the depositor; i = inactive; ? = inconclusive; . = no result shown; [ ] = another dose, or the depositor's remark. The list is not random: actives were taken first. Their share in the collection is about 3.8%. Calls come from the whole dose curve; as a rule, active = well fitted curve in the direction sought with a large enough effect; inconclusive = small, poorly fitted or top-dose-only effect, or another doubt; inactive = no such curve, though single readings can be large; an effect the other way counts as inactive or inconclusive. Unless noted, % is set by controls: 0 for no effect and ±100 for the full control effect; potency is the fitted concentration of half-maximal effect.
SMILES,VDR inh,TrxR1 inh,TrxR1 substrate,GLS inhibitor,Sfp PPTase inh,KAT2A inh
COc1cc(CNC2CCCC2)cc(Cl)c1OCc1ccc(F)cc1,10.3%,3.9%,-4.6%,4.0%,-26.1%,-5.7%
CC1(c2ccc([N+](=O)[O-])cc2)Nc2ccccc2S1 (stereo not drawn),?,49.2%,-6.5%,6.9%,50.1µM*,-12.4%
O=S(=O)(NC(=S)NC1CCCCC1)c1ccc(Br)cc1,-5.0%,2.82µM*,13.5%,?,-7.0%,-9.3%
Cc1ccc(C(=O)Nc2ccccc2C(=O)N2CCCCC2C)cc1 (stereo not drawn),7.2%,6.3%,-0.7%,-5.7%,18.2%,-2.3%
CC(C)OC(=O)c1c(N)sc2c1CCCC2,?,?,-12.1%,-7.5%,.,.
Cc1ccccc1C(=O)NC1CCS(=O)(=O)C1 (stereo not drawn),-11.8%,8.2%,1.3%,-0.4%,11.6%,4.0%
CCCOC(=O)C1=C(C)N(C)C(=O)NC1c1cc2c(cc1[N+](=O)[O-])OCO2 (stereo not drawn),-6.4%,-2.2%[57.1 µM],2.0%[57.1 µM],-6.7%,14.1µM*,8.2%
S=c1[nH]nc(-c2ccc(Cl)cc2)n1-c1cccnc1,-21.4%,-9.3%,-5.7%,-2.1%,-17.8%,-0.1%
Cc1ccc2c(c1)c(N=Nc1ccc([N+](=O)[O-])cc1)c(O)n2C,5.5%,11.3%[57.1 µM],-20.3%[57.1 µM],-2.5%,17.7%,-13.2%
S=C(c1ccc(-c2ccc(Br)cc2)o1)N1CCOCC1,?,13.2%[57.1 µM],5.5%[57.1 µM],-6.6%,35.5µM*,-2.8%
Cc1onc(C(=O)Nc2sc3c(c2C#N)CCCC3)c1[N+](=O)[O-],?,15.8µM*,-3.3%,9.6%,50.1µM*,-2.6%
O=C(Nc1cccc(F)c1)/C(=C\c1ccco1)NC(=O)c1cccs1,-5.9%,-16.0%,-3.1%,-0.4%,56.2µM*,-8.4%
CC(=O)Nc1cccc(NC(=O)CSc2ccc(-c3ccco3)nn2)c1,-6.2%,56.2µM*,-4.1%,-19.6%,31.6µM*,?
COc1ccc(NC(=O)NCCCN2CCCC2=O)cc1,-5.0%,14.7%,-1.3%,9.5%,13.1%,-2.1%
S=C(c1ccc(N2CCCC2)cc1)N1CCCCC1,-19.6%,-15.0%,-12.9%,?,7.6%,2.9%
CCOCCCNC(=O)c1cc(Sc2ccc(F)cc2)nc2ccccc12,4.4%,17.7%,6.9%,-1.0%,5.9%,-1.6%
Clc1ccc(Cn2c(/C=C/c3ccco3)nc3ccccc32)cc1,-29.2%,44.7µM*,12.6%,-2.9%,39.8µM*,-13.5%
O=C1CCCC2=C1C(c1ccco1)Nc1ccc3ccccc3c12 (stereo not drawn),6.9%,39.8µM*,27.2%,11.2µM*,44.7µM*,?
c1ccc2oc(SCc3cn4ccsc4n3)nc2c1,-4.2%,13.1%[57.1 µM],-8.6%,10.2%,50.1µM*,-4.0%
Oc1cccc(/C=N/NC(=S)Nc2cccnc2)c1O,0.4%,-29.9%[57.1 µM],0.9%[57.1 µM],10µM*,?,-1.0%
O=C(NNC(=O)C1[C@H]2CCCC[C@@H]12)Nc1cccc2ccccc12 (stereo partly drawn),5.8%,23.1%,13.0%,-0.1%,23.1%,25.1µM*
CCCCC/C=C\C/C=C\C/C=C\C/C=C\CCCCCC(=O)O,-0.6%,.,.,.,11.3%,-7.0%
CC(C)CCn1c(O)c(N=NC(=O)Cn2ccc(C(F)(F)F)n2)c2ccccc21,79.4µM*,0.1%[57.1 µM],0.0%[57.1 µM],?,20.1%,2.7%
Cc1c(C)c2ccc(O)c(CN3CCCC3)c2oc1=O,-7.6%,?,i,34.1%,-6.5%,?
Cc1ccc(-c2nc(C(=O)NC3CCCCCC3)no2)cc1,79.4µM*,-2.6%[57.1 µM],-6.9%[57.1 µM],?,.,.
O=C1c2ccccc2C(=O)C1c1ccnc2ccccc12,-2.7%,2.9%[57.1 µM],7.4%[57.1 µM],?,15.2%,1.1%
COc1ccc(CNc2nc(-c3ccc(N(C)C)cc3)nc3ccccc23)c(OC)c1,35.5µM*,.,.,.,17.8µM*,-28.3%
N#CC(C#N)=C1C=CC=CN1/C(=C\c1ccccc1Cl)C(=O)c1ccccc1,?,?,-12.4%,13.2%,?,-11.0%
